“And” between values parts separate entries of the source, which are not always exact repeats. Identical values can stand only once. Records with an inconclusive call do not appear. A structure can be active in one record and inactive in another. The source made the active and inactive calls. Unless noted, calls follow the shape of the dose curve; as a rule, active = well fitted curve in the direction sought with a large enough effect in the repeat runs; inconclusive = weak or mixed curves; inactive = no such curve, though single readings can be large; an effect the other way counts as inactive or inconclusive.
What was measured:
[1] = qHTS assay to identify small molecule agonists of the hypoxia (HIF-1) signaling pathway - cell viability counter screen (AID 1224844; calls by dose curve; also: nearly all actives have a fitted effect of over 50% in size)
In short: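 HRE-bla ME-180 cells, 2,000/well in 0.5% dialyzed FBS medium, treated 17 h at 37C with compounds. Viability read in the same wells as the bla reporter, by CellTiter-Glo luminescence after 30 min at room temperature.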

[2] = qHTS assay to identify small molecule agonists of the hypoxia (HIF-1) signaling pathway (AID 1224846; active = well fitted activation curve with a large enough effect in the signal ratio in the repeat runs, not every such curve was filed as active; the % refers to the signal ratio)
In short: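 HRE-bla ME-180 beta-lactamase reporter cells in medium with 0.5% dialyzed FBS, pre-incubated 5 h then exposed to compounds 17 h at 37C, 5% CO2; reporter induction read with CCF4-AM FRET substrate.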

[3] = qHTS assay to identify small molecule agonists of H2AX - cell viability counter screen (AID 1224847; calls by dose curve; also: top concentration of the series differs between compounds; nearly all actives have a fitted effect of over 30% in size)
In short: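 CHO-K1 cells plated overnight at 37C, then exposed 3 h at 37C to compounds at 15 concentrations (0.76% DMSO final). Viability by CellTiter-Glo luminescence after 30 min at room temperature.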

[4] = qHTS assay to identify small molecule antagonists of the estrogen related receptor (ERR) signaling pathway from Tox21 library (AID 1224848); also: nearly all actives have a fitted effect of over 50% in size
In short: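 Cells: ERR line, 2,000/well; 6 h preincubation 37 C/5% CO2. Cpd in DMSO via pin tool; 18 h, 37 C. ONE-Glo, 30 min RT, luminescence.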

[5] = qHTS RealTime-Glo MT Cell Viability Assay in HepG2 cells - 24 hour (AID 1224867); also: nearly all actives have a fitted effect of over 50% in size
In short: (§1)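 Viability was tracked continuously by NanoLuc luminescence from prosubstrate reduced by living HepG2 cells, at successive time points over 40 h of compound exposure. Cells with reagent were preincubated 5 h at 37 °C before compound addition.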

[6] = qHTS RealTime-Glo MT Cell Viability Assay in HEK293 cells - 32 hour (AID 1224868); also: nearly all actives have a fitted effect of over 50% in size; also: potency is read from the fitted curve at half-maximal effect
In short: (§2)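 Viability tracked continuously by luminescence as live cells reduce a prosubstrate for NanoLuc; HEK293 cells preincubated 5 h, compound-treated at 37 C, and read at 0, 8, 16, 24, 32 and 40 h.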

[7] = qHTS RealTime-Glo MT Cell Viability Assay in HepG2 cells - 40 hour (AID 1224870); also: nearly all actives have a fitted effect of over 50% in size
In short: (§3)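 HepG2 cells mixed with RealTime-Glo MT reagents (NanoLuc plus cell-permeant prosubstrate) were seeded at 600 cells/well, incubated 5 h at 37 C/5% CO2, then pinned with compounds in DMSO; nonlytic luminescence tracked viability during 40 h treatment.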

[8] = A CellTox Green Cytotoxicity Assay to monitor cytotoxicity in HEK293 cells - 40 hour (AID 1224871); also: nearly all actives have a fitted effect of over 45% in size
In short: (§4)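 HEK293 cells, 600/well, were preincubated 5 hours and then exposed to compounds at 37 C for up to 40 hours. A cell-impermeant cyanine dye staining dead-cell DNA was read by fluorescence at 0, 8, 16, 24, 32 and 40 h time points.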

[9] = qHTS RealTime-Glo MT Cell Viability Assay in HEK293 cells - 16 hour (AID 1224872); also: nearly all actives have a fitted effect of over 50% in size; also: potency is read from the fitted curve at half-maximal effect
In short: as §2

[10] = qHTS RealTime-Glo MT Cell Viability Assay in HepG2 cells - 8 hour (AID 1224873); also: nearly all actives have a fitted effect of over 55% in size
In short: as §3

[11] = qHTS RealTime-Glo MT Cell Viability Assay in HEK293 cells - 40 hour (AID 1224874); conditions: RealTime-Glo luminescence; max response: stronger effect = lower value; also: nearly all actives have a fitted effect of over 50% in size; also: potency is read from the fitted curve at half-maximal effect
In short: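 600 cells/well were plated with the nonlytic NanoLuc/prosubstrate reagent, pre-incubated 5 h, then given 23 nL of compound in DMSO. Incubation at 37 C for 40 h, with luminescence from viable-cell-reduced substrate read repeatedly from 0 h.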

[12] = A CellTox Green Cytotoxicity Assay to monitor cytotoxicity in HEK293 cells - 24 hour (AID 1224875); also: nearly all actives have a fitted effect of over 45% in size
In short: as §4

[13] = A CellTox Green Cytotoxicity Assay to monitor cytotoxicity in HepG2 cells - 16 hour (AID 1224876); also: nearly all actives have a fitted effect of over 45% in size
In short: (§5)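 HepG2 cells, 600/well, preincubated 5 h with CellTox Green dye, then exposed to Tox21 compounds in DMSO at 37 C for up to 40 h. Dead-cell DNA fluorescence read at the indicated time point.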

[14] = A CellTox Green Cytotoxicity Assay to monitor cytotoxicity in HepG2 cells - 24 hour (AID 1224878); also: nearly all actives have a fitted effect of over 45% in size
In short: as §5

[15] = A CellTox Green Cytotoxicity Assay to monitor cytotoxicity in HepG2 cells - 40 hour (AID 1224879); also: nearly all actives have a fitted effect of over 40% in size; also: potency is read from the fitted curve at half-maximal effect
In short: as §5

[16] = qHTS assay to identify small molecule agonists of H2AX (AID 1224845; active = well fitted activation curve with a large enough effect in the signal ratio in the repeat runs, not every such curve was filed as active; the % refers to the signal ratio)
In short: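 Wild-type CHO-K1 cells plated overnight, then exposed 3 hr at 37C to compounds at 15 concentrations (0.76% DMSO). Lysed, then HTRF anti-pH2AX(S139)-cryptate/anti-H2AX-d2 detection after 24 hr at room temperature; emissions 665 and 620 nm.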

[17] = qHTS assay to identify small molecule agonists of the estrogen related receptor (ERR) signaling pathway from Tox21 library (AID 1224849; calls by dose curve; also: nearly all actives have a fitted effect of over 15% in size); conditions: ERR reporter cell line, ONE-Glo luciferase, 18 h; at 92.4 µM (top of the series) unless noted
In short: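 ERR reporter cells (NTP line) pre-incubated 6 hours at 37 C, then exposed to compounds for 18 hours at 37 C. ONE-Glo luciferase luminescence was read after 30 minutes at room temperature.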

[18] = A CellTox Green Cytotoxicity Assay to monitor cytotoxicity in HEK293 cells - 0 hour (AID 1224869); also: nearly all actives have a fitted effect of over 50% in size
In short: as §4

[19] = qHTS RealTime-Glo MT Cell Viability Assay in HepG2 cells - 32 hour (AID 1224877); also: nearly all actives have a fitted effect of over 55% in size
In short: as §1
% is scaled to controls: 0 for no effect and ±100 for the full control effect.

CCS(=O)(=O)c1ccc(OC)c(C(=O)OC)c1
inactive: Potency [1] | outcome [2] | Potency [3] | Potency [4] | Potency [5] | Potency [6] | Potency [7] | Potency [8] | Potency [9] | Potency [10] | max response [11] 5.71% | Potency [12] | Potency [13] | Potency [14] | Potency [15]

O=Cc1cccc([N+](=O)[O-])c1
inactive: Potency [1] | outcome [16] | outcome [2] | Potency [3] | Potency [4] | activity change, positive = activation [17] -4.24% | Potency [5] | Potency [18] | Potency [7] | Potency [8] | Potency [9] | Potency [10] | max response [11] 5.4% | Potency [12] | Potency [13] | Potency [19] | Potency [15]

Cc1c(O)cccc1O
inactive: Potency [1] | outcome [16] | outcome [2] | Potency [3] | Potency [4] | Potency [5] | Potency [6] | Potency [18] | Potency [7] | Potency [8] | Potency [9] | Potency [10] | max response [11] 1.57% | Potency [12] | Potency [13] | Potency [19] | Potency [14] | Potency [15]

CC(C[N+](C)(C)C)OC(N)=O (configuration not stated)
inactive: Potency [1] | outcome [16] | Potency [3] | Potency [4] | activity change, positive = activation [17] 3.25% [at 42.5 µM] | Potency [5] | Potency [18] | Potency [7] | Potency [8] | Potency [9] | Potency [10] | max response [11] 4.17% | Potency [12] | Potency [13] | Potency [19] | Potency [15]

CN(C(=O)c1c(O)c2ccccc2n(C)c1=O)c1ccccc1
inactive: Potency [1] | outcome [16] | outcome [2] | Potency [3] | Potency [4] | Potency [5] | Potency [6] | Potency [18] | Potency [7] | Potency [8] | Potency [9] | Potency [10] | max response [11] 9.26% | Potency [12] | Potency [13] | Potency [19] | Potency [14] | Potency [15]

CCSC(=O)N(CC(C)C)CC(C)C
inactive: Potency [1] | outcome [16] | outcome [2] | Potency [3] | Potency [4] | activity change, positive = activation [17] 3.6% | Potency [5] | Potency [6] | Potency [7] | Potency [8] | Potency [9] | Potency [10] | Potency [12] | Potency [13] | Potency [19] | Potency [14] | Potency [15]

CCCCCCOC(=O)CCCCC(=O)OCCCCCC
inactive: Potency [1] | outcome [16] | outcome [2] | Potency [3] | Potency [4] | activity change, positive = activation [17] 5.81% | Potency [5] | Potency [6] | Potency [7] | Potency [8] | Potency [9] | Potency [10] | max response [11] 7.23% | Potency [12] | Potency [13] | Potency [19] | Potency [14] | Potency [15]

COc1ccc2c(c1)CCCC2=O
inactive: Potency [1] | outcome [16] | outcome [2] | Potency [3] | Potency [4] | activity change, positive = activation [17] 4.85% [at 42.5 µM] | Potency [5] | Potency [18] | Potency [7] | Potency [8] | Potency [9] | Potency [10] | Potency [19] | Potency [14] | Potency [15]

NC(=O)c1ccc(N)cc1
inactive: Potency [1] | outcome [2] | Potency [3] | Potency [4] | activity change, positive = activation [17] 8.51% | Potency [5] | Potency [6] | Potency [7] | Potency [8] | Potency [9] | Potency [10] | max response [11] -2.31% | Potency [12] | Potency [13] | Potency [19] | Potency [14] | Potency [15]

NS(=O)(=O)c1cc2c(cc1Cl)NC(C1CC3C=CC1C3)NS2(=O)=O (configuration not stated)
inactive: Potency [1] | outcome [16] | Potency [3] | Potency [5] | Potency [6] | Potency [18] | Potency [7] | Potency [8] | Potency [9] | Potency [10] | max response [11] 11.9% | Potency [13] | Potency [19] | Potency [14] | Potency [15]

FC(F)OC(Cl)C(F)(F)F (configuration not stated)
inactive: Potency [1] | outcome [16] | outcome [2] | Potency [3] | Potency [4] | activity change, positive = activation [17] 8.92% | Potency [5] | Potency [6] | Potency [18] | Potency [7] | Potency [8] | Potency [9] | Potency [10] | Potency [12] | Potency [14] | Potency [15]

OC(CCN1CCCCC1)(c1ccccc1)C1CC2C=CC1C2 (configuration not stated)
inactive: Potency [1] | outcome [16] | outcome [2] | Potency [3] | Potency [5] | Potency [6] | Potency [18] | Potency [7] | Potency [9] | Potency [10] | max response [11] -10.3% | Potency [12] | Potency [13] | Potency [19] | Potency [14] | Potency [15]

O=c1cc(-c2ccccc2)oc2ccccc12
inactive: Potency [1] | outcome [2] | Potency [5] | Potency [18] | Potency [7] | Potency [10] | Potency [12] | Potency [13] | Potency [19]
inactive and 43.6 µM (active): Potency [15]
active: Potency [6] 15.5 µM and 6.88 µM | Potency [9] 19.5 µM and 6.88 µM | Potency [11] 11 µM and 14.8 µM

CCOC(=O)c1ccc(C)cc1
inactive: Potency [1] | outcome [2] | Potency [3] | Potency [4] | activity change, positive = activation [17] 4.47% | Potency [5] | Potency [18] | Potency [7] | Potency [8] | Potency [9] | Potency [10] | max response [11] 8.25% | Potency [12] | Potency [19] | Potency [14] | Potency [15]

Reference: PubChem BioAssay (Tox21)
